{
  "source": "PubChem BioAssay AID2650",
  "about": "(Broad Institute, 2010)",
  "note": "Hit rate of the full screen: of about 320,000 compounds, about 320 (0.1%) were called active. The entries come from a sample that favours actives as a whole. Unmarked numbers belong to inactive results.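 How the source made its calls: active means more than half of replicates show inhibition above 20%; inconclusive means some but at most half of replicates above 20% inhibition; inactive means no replicate shows inhibition above 20%.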",
  "data": [
    {"biological_target": "Glycogen synthase kinase-3 alpha (Homo sapiens) (UniProt P49840)", "sequence (P49840 whole entry, looked up)": "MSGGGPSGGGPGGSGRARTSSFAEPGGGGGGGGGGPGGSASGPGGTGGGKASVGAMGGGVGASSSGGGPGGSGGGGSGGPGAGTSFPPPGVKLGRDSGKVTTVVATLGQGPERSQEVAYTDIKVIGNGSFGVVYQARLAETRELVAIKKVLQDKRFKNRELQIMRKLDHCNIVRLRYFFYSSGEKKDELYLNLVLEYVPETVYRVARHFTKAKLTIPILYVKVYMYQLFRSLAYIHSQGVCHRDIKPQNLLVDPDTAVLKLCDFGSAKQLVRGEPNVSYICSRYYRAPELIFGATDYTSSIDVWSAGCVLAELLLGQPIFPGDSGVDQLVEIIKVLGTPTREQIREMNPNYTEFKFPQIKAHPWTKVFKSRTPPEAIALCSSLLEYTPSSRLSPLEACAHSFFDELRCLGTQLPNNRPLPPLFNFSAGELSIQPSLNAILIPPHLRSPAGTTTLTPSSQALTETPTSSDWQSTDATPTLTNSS", "assay": "blockers of GSK3A enzyme activity – biochemical, luminescence, cell-free homogeneous, HTS, primary screen (AID 2650);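 further: GST-tagged GSK-3 alpha with peptide substrate and 25 µM ATP; 0% = DMSO neutral wells and 100% = GW8510 positive control wells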", "conditions": "GSK-3 alpha kinase, ADP-Glo luminescence, 60 min; at 10 µM; active compounds read high", "values": [
      {"smiles": "C=CCC[C@H](Cc1ccc(F)cc1)C(=O)OC[C@@H](NC(=O)[C@@H](CC=C)CC(=O)N[C@H](CO)Cc1ccccc1)C(C)(C)C", "inhibition": "-1.79%"},
      {"smiles": "O=C(c1ccccc1F)N(Cc1ccccc1)Cc1ccccc1", "inhibition": "0.121%"},
      {"smiles": "N#Cc1ccc(OCC(=O)NC(=O)NC2CCS(=O)(=O)C2)cc1", "note": "(centres undefined)", "inhibition": "0.468%"},
      {"smiles": "CCOc1ccc(-c2noc(CCC(=O)NC3CCCC3)n2)cc1OC", "inhibition": "-2.18%"},
      {"smiles": "CCn1cc(S(=O)(=O)c2cccc(C)c2)c(=O)c2cc(F)c(N3CCN(C)CC3)cc21", "inhibition": "-1.82%"},
      {"smiles": "Cc1ccc(NS(=O)(=O)c2cn(C)c(=O)n(C)c2=O)c(C)c1", "inhibition": "-0.792%"},
      {"smiles": "CCCCN(CCCC)CCC(O)c1cc2c(Cl)cc(Cl)cc2c2cc(C(F)(F)F)ccc12", "note": "(centres undefined)", "inhibition": "-3.02%"},
      {"smiles": "Cc1noc(COc2ccccc2OCc2onc(C)c2Cl)c1Cl", "inhibition": "-1.26%"},
      {"smiles": "O=C(OCC1OC(Oc2ccc(O)cc2)C(O)C(O)C1O)c1ccccc1", "note": "(centres undefined)", "inhibition": "19.4%"},
      {"smiles": "OC(COCC1COc2ccccc2O1)CN1CCN(c2ccc(F)cc2)CC1", "note": "(centres undefined)", "inhibition": "-3.09%"},
      {"smiles": "O=C(Nc1ccc(Cl)c(Cl)c1)N1CC=C(c2ccccc2)CC1", "inhibition": "-0.494%"},
      {"smiles": "CC1CN(c2nc(Nc3ccccc3)nc(N)c2[N+](=O)[O-])CC(C)O1", "note": "(centres undefined)", "inhibition": "38.9%"},
      {"smiles": "COc1ccc(CCNS(=O)(=O)c2cn(C)nc2C)cc1", "inhibition": "2.55%"},
      {"smiles": "Nn1c(SCC(=O)Nc2ccc3c(c2)CCC3)nnc1C1CC1", "inhibition": "-1.28%"},
      {"smiles": "N#Cc1c(-c2ccccc2)cc(-c2ccccc2)nc1SCC(=O)O", "inhibition": "-8.49%"},
      {"smiles": "CC(C)c1ccc(/C=C2\\NC(=O)NC2=O)cc1", "inhibition": "24.7%"},
      {"smiles": "O=C(NCc1csc(-c2cccs2)n1)C1CC1", "inhibition": "0.318%"},
      {"smiles": "Cc1ccc(S(=O)(=O)NCC2CCC(C(=O)N3CCOCC3)CC2)cc1", "note": "(centres undefined)", "inhibition": "-1.46%"},
      {"smiles": "O=S(N1CCCCCC1)C12CC3CC(CC(C3)C1)C2", "note": "(centres undefined)", "inhibition": "-2.72%"},
      {"smiles": "CCC(C)NCCOCCOc1ccc(Br)cc1C", "note": "(centres undefined)", "inhibition": "-0.652%"},
      {"smiles": "C=CCNc1nc(N)c([N+](=O)[O-])c(NC2CCCCC2)n1", "inhibition": "0.434%"},
      {"smiles": "O=C(O)C1CCCN(CCC=C(c2ccccc2)c2ccccc2)C1", "note": "(centres undefined)", "inhibition": "-1.79%"},
      {"smiles": "Cc1cccn2c(=O)nc(SCC(=O)NCc3ccccc3Cl)nc12", "inhibition": "-2.07%"},
      {"smiles": "CCCc1nc2oc3c(=O)[nH]cnc3c2c2c1COC(C)(C)C2", "inhibition": "3.6%"},
      {"smiles": "CCN(CC)CCOC(=O)c1ccc(NC(=O)CNC(=O)c2ccccc2)cc1", "inhibition": "-1.2%"},
      {"smiles": "O=S(=O)(NC1CC2CCC1C2)c1ccc(Cl)cc1", "note": "(centres undefined)", "inhibition": "-0.939%"},
      {"smiles": "CCN(CC)CCCNC(=O)CCn1nc(-c2ccc(Cl)cc2)ccc1=O", "inhibition": "-1.8%"},
      {"smiles": "O=C(OCC1O[C@@H](OC(=O)c2cc(O)c(O)c(O)c2)[C@@H](OC(=O)c2cc(O)c(O)c(O)c2)[C@@H](OC(=O)c2cc(O)c(O)c(O)c2)[C@@H]1OC(=O)c1cc(O)c(O)c(O)c1)c1cc(O)c(O)c(O)c1", "note": "(some centres undefined)", "inhibition": "57.5% (active)"},
      {"smiles": "NC1=NC[C@@H](Cc2ccc(O)cc2)N1CC1CCCCC1", "inhibition": "1.17%"},
      {"smiles": "OCCC1CN(Cc2ccccc2-c2ccco2)CCN1Cc1ccsc1", "note": "(centres undefined)", "inhibition": "-0.178%"},
      {"smiles": "O=[N+]([O-])c1ccc(NCCCN2CCOCC2)c(Cl)c1", "inhibition": "-0.912%"},
      {"smiles": "CC(=O)N1CCc2cc(S(=O)(=O)NC3CCCCC3)ccc21", "inhibition": "1.13%"},
      {"smiles": "Cc1ccc2c(c1)N(CC(=O)NCCc1ccc(Cl)cc1)C(=O)c1cccnc1O2", "inhibition": "-2.75%"},
      {"smiles": "Cc1ccc(-n2c(C)cc(/C=N/Nc3ccc([N+](=O)[O-])cn3)c2C)c(C)c1", "inhibition": "0.104%"},
      {"smiles": "CC1(C)Cc2nc3sc4c(SCC(=O)NC(c5ccccc5)c5ccccc5)ncnc4c3cc2CO1", "inhibition": "19.1%"},
      {"smiles": "Cc1cc(C)n(Cc2cnc(N3CCOCC3)s2)n1", "inhibition": "-2.61%"},
      {"smiles": "COc1ccc(NC(=O)c2cc([N+](=O)[O-])ccc2NC(=O)CNC2CCCCC2C)c(OC)c1", "note": "(centres undefined)", "inhibition": "-2.82%"},
      {"smiles": "Cc1ccccc1C(=O)N1CCC(C(=O)Oc2ccc(C#N)cc2)CC1", "inhibition": "3.01%"},
      {"smiles": "C=C(C)CNC(=S)Nc1ccc(S(=O)(=O)Nc2cnc3ccccc3n2)cc1", "inhibition": "-0.344%"},
      {"smiles": "O=C(O)CCCN1C(=O)C2C3c4ccccc4C(c4ccccc43)[C@@H]2C1=O", "note": "(some centres undefined)", "inhibition": "-1.27%"},
      {"smiles": "COc1ccc(Cn2c(C)c(C)c(C#N)c2NC(=O)Nc2ccc(F)cc2)cc1", "inhibition": "-1.46%"},
      {"smiles": "O=C(CSc1nc2ccccc2c(=O)n1Cc1ccc(F)cc1)NCC1CCCO1", "note": "(centres undefined)", "inhibition": "-2.48%"},
      {"smiles": "O=C(c1ccc(N2CCOCC2)c([N+](=O)[O-])c1)N1CCN(c2ccccc2F)CC1", "inhibition": "-2.69%"},
      {"smiles": "COc1cc(OC)cc(-c2cc3ccc(F)cc3cn2)c1", "inhibition": "-0.558%"},
      {"smiles": "CC(C)(C)c1cc(CN2CCN(CCC#N)CC2)cc(C(C)(C)C)c1O", "inhibition": "-0.131%"},
      {"smiles": "COc1ccc(NC(=O)CN2C(=O)COc3ccc(S(=O)(=O)N4CCOCC4)cc32)c(OC)c1", "inhibition": "-0.917%"},
      {"smiles": "CC1CCCCC1NC(=O)CCS(=O)(=O)c1cccc2nonc12", "note": "(centres undefined)", "inhibition": "-1.36%"},
      {"smiles": "O=C(OCC(=O)N1CCOCC1)c1ccc(N2CCOCC2)c([N+](=O)[O-])c1", "inhibition": "1.5%"},
      {"smiles": "CCCNC(=S)N1CCC(NC(=O)C23CC4CC(CC(C4)C2)C3)CC1", "inhibition": "-1.14%"},
      {"smiles": "COc1ccc2nc3n(c(=O)c2c1)-c1ccc(Cl)cc1C(=O)NC3Cc1ccccc1", "note": "(centres undefined)", "inhibition": "-2.35%"},
      {"smiles": "CCc1ccccc1NC(=O)CSc1nnc(-c2ccncc2)o1", "inhibition": "0.246%"},
      {"smiles": "O=C(CN(C(=O)c1nsc(Cl)c1Cl)c1cccc(F)c1)NC1CCCC1", "inhibition": "-1.81%"},
      {"smiles": "CCn1c(SC)nc(O)c(C(c2ccc(OC)c(O)c2)c2c(O)nc(SC)n(CC)c2=O)c1=O", "inhibition": "-6.95%"},
      {"smiles": "CCn1c(SC(C)C(=O)Nc2ccc(N3CCOCC3)cc2)nnc1-c1ccco1", "note": "(centres undefined)", "inhibition": "-7.92%"}
    ]}
  ]
}
